Shown are actives, neighbours in structure and some others; about 7.9% of the full set was active somewhere.
KB-3-1 cytotox – KB-3-1 parental cell cytotoxicity; 400,000 compounds, 1.4% hits; KB-3-1 viability, CellTiter-Glo ATP luminescence, 72 h; Potency, µM (top dose mostly 46.1 µM), hits mostly cytotoxic; also: % is scaled to controls: 0 for no effect and ±100 for the full control effect; nearly all actives have a fitted effect of over 60% in size
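Here the drug-naive KB-3-1 line serves as comparator for MDR sub-line selectivity; cells received compound titrations, 72 h at 37 °C, then CellTiter-Glo readout.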
HT1080NT lethal – kills 2HG-producing HT-1080-NT fibrosarcoma cells | 360,000 compounds, 1.6% hits | Potency, µM (top dose mostly 46.1 µM), without a hit: at the top dose activity, negative = less viability, hits mostly cytotoxic | HT-1080-NT fibrosarcoma viability, CellTiter-Glo ATP luminescence, 48 h | AID 686970;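 also: NT is the 2HG producing partner of a matched IDH1 knockdown line; 0% = DMSO-treated cells and -100% = media-only wells without cells; nearly all actives have a fitted effect of over 55% in size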
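HT-1080-NT fibrosarcoma cells (2HG-overproducing), 750 cells/well in RPMI with 5% FBS, dosed after 2 h and incubated 48 h at 37C. CellTiter-Glo luminescence normalized to DMSO and no-cell wells; concentration-response curves fitted and classed.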
HT1080 IDH1KD tx – kills HT-1080 cells with IDH1 knockdown. HT-1080 IDH1 knockdown viability, ATP luminescence, 48 h. Potency, µM (highest dose often 46.1 µM), for inactives: top-dose activity, negative = toxicity, usual class: cytotoxic. AID 686971. 360,000 compounds, 2% hits;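 also: 0% = DMSO wells and -100% = cell-free medium wells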
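CellTiter-Glo luminescence after 48 h compound exposure at 37 degrees C of IDH1-knockdown HT-1080 cells in 5% FBS RPMI. %Activity scaled between DMSO wells and cell-free media wells, with curves fitted and assigned curve classes.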
KB-V1 MDR tox – kills drug-selected multidrug resistant KB-V1 cells | KB-V1 MDR cells viability, CellTiter-Glo, 72 h | Potency, µM (titrated, usually from 46.1 µM), usual class: cytotoxic | 400,000 compounds, 3.4% hits; also: % is scaled to controls: 0 for no effect and ±100 for the full control effect; nearly all actives have a fitted effect of over 60% in size
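Cytotoxicity via CellTiter-Glo luminescence after 72 h compound exposure at 37 degrees C. Cells: drug-selected KB-V1 line, DMEM phenol-red free plus 10% FBS. Compounds tested at multiple concentrations; normalized data fitted to concentration-effect curves.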
MCF10A rereplic – DNA re-replication induction in MCF 10a cells. MCF 10A DNA re-replication, Hoechst nuclear intensity, 48 h. Potency, µM (titrated, usually from 46.1 µM), without a hit: at the top dose activity, positive = re-replication, most hits filed as activators. 350,000 compounds, 2.9% hits; also: % of control where 0% means no effect; nearly all actives have a fitted effect of over 50% in size
SW480 rerep – induces DNA re-replication in SW480 colon adenocarcinoma cells | AID 624297 | Potency, µM (titrated, usually from 46.1 µM), without a hit: at the top dose re-replication activation, hits mostly activators | SW480 DNA re-replication, Hoechst DNA content imaging, 48 h | 340,000 compounds, 1.8% hits; also: % of control where 0% means no effect; nearly all actives have a fitted effect of over 55% in size
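First, 250 cells per well were seeded. Next, compound or vehicle (23 nL) was pinned in, plates sat 48 hr at 37 C. Finally Hoechst was added for 40 min before fluorescence scanning.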
The depositor's hits bear a star; i = inactive; ? = inconclusive; · = no result given; [ ] = dose if it differs, or a comment. Calls follow the shape of the dose curve; as a rule, active = well fitted curve in the direction sought with a large enough effect; inconclusive = small, poorly fitted or top-dose-only effect, or another doubt; inactive = no such curve, though single readings can be large; an effect the other way counts as inactive or inconclusive. Potency is read from the fitted curve at half-maximal effect.

SMILES	KB-3-1 cytotox	HT1080NT lethal	HT1080 IDH1KD tx	KB-V1 MDR tox	MCF10A rereplic	SW480 rerep
COC(=O)c1ccc(CNC(=O)COC(=O)/C=C/c2cc(OC)c(OC)c(OC)c2)cc1	·	5%	-1%	·	9%	-13%
O=C(Cn1cc(S(=O)(=O)c2ccccc2)c(=O)c2cc(Cl)ccc21)Nc1ccc2c(c1)OCO2	i	·	·	?	·	·
Cc1ccc(S(=O)(=O)/N=C2/C=C(Sc3ncn[nH]3)C(=O)c3ccccc32)cc1	i	18µM*	3.7µM*	?	11%	8.2µM*
CCc1ccc(-c2cc(C)no2)cc1S(=O)(=O)N1CCN(c2ccccn2)CC1	?	?	-9%	?	11%	-3%
COc1cc(-c2cnc3c(NC=O)cc(-c4ccc(C)cc4)cn23)cc(OC)c1OC	0.16µM*	?	?	0.58µM*	·	·
Cc1ccc(NC(=O)CSc2nc3nn(-c4ccccc4)c(=O)c-3c3n2CCCCC3)cc1F	i	3%	0%	i	-3%	-21%
Cc1[nH]n2c(=O)cc(C(C)C)nc2c1-c1ccccc1	?	-4%	?	?	?	5%
N#Cc1ccc(/C=C/C(=O)c2cccnc2)cc1	i	?	?	?	7.3µM*	-28%
O=C1CC(c2ccccc2F)c2cc3c(cc2N1)CCC3 (stereo unspecified)	8.2µM*	1.6µM*	0.89µM*	13µM*	-2%	-6%
CC1CCCN(C(=O)C2CCN(C(=O)Nc3ccccc3)CC2)C1 (stereo unspecified)	i	4%[9.24 µM]	0%	i	14%	-13%
O=Nc1c(O)[nH]c2ccc(Cl)c(Cl)c12	0.41µM*	?	?	?	18%	1%
COc1cc2c(cc1OC)CN(C(=O)C1CCCN(C(=O)c3ccc(Cl)cc3)C1)CC2 (stereo unspecified)	?	3%	-1%	i	0%	-6%
COc1cc2c(cc1OC)C(Cc1ccccc1[N+](=O)[O-])=NCC2	?	-1%	-1%	21µM*	8%	-6%
Cc1cccc(S(=O)(=O)c2c(N)n(/N=C/c3ccco3)c3nc4ccccc4nc23)c1	i	-16%	-14%	3.7µM*	?	25%
Cc1nc(-c2cccnc2)sc1C(=O)Nc1ccc(C(F)(F)F)cc1	i	-1%	-11%	?	-1%	-6%
CCn1cc(CN(C)C(=O)/C=C/c2ccc([N+](=O)[O-])cc2)c(C)n1	i	1%	-2%	18µM*	-1%	-4%
COC(=O)[C@H](CC(C)C)NC(=O)/C=C/[C@H]1O[C@@H](n2ccc(=O)[nH]c2=O)[C@H](O)[C@@H]1O	i	18%	?	i	·	·
CN(C(=O)CSc1nc2ccccc2[nH]1)C1CCS(=O)(=O)C1 (stereo unspecified)	i	5%	3%	i	1%	-50%
O=C1Oc2ccccc2C(=O)C1C(CC(O)c1ccc(-c2ccc(Br)cc2)cc1)c1ccccc1 (stereo unspecified)	·	·	·	·	30µM*	-3%
COc1cc2c(cc1OC)C(COc1ccc3c(C)cc(=O)oc3c1)N(C(=O)CC(C)C)CC2 (stereo unspecified)	i	·	·	i	·	·
O=C(COc1ccccc1Cl)NCCCNC(=O)c1cccnc1	i	26µM*	?	i	3%	8%
O=C1OCC2=C1C(c1ccc3c(c1)OCO3)c1cc3c(cc1O2)OCO3 (stereo unspecified)	3.3µM*	3.3µM*	6.5µM*	1.5µM*	8.2µM*	4.6µM*
O=C(CN(Cc1ccco1)C(=O)CNS(=O)(=O)c1ccc(Cl)cc1)NCc1ccco1	i	-11%	2%	i	-32%	-59%
COc1ccc2c(c1)c1c(c(=O)n(Cc3ccccc3)c(=O)n1CC(=O)Nc1c(C)cccc1C)n2C	i	·	·	i	·	·
Cc1nc(N2CCN(C)CC2)c2c(C)c(C(=O)Nc3ccc(C)c(F)c3)sc2n1	i	-5%[9.24 µM]	14µM*	i	?	?
SMILES	KB-3-1 cytotox	HT1080NT lethal	HT1080 IDH1KD tx	KB-V1 MDR tox	MCF10A rereplic	SW480 rerep
COc1cccc(/C=N/NC(=O)c2oc3nc(-c4ccccc4)cc(-c4ccco4)c3c2N)c1	i	9%	3%	i	?	?
CN(C(=O)CC1C(=O)NCCN1Cc1ccoc1)C1CCOCC1 (stereo unspecified)	i	8%	9%	i	-9%	-20%
COc1cccc(NC(=O)Nc2nc(-c3ccc(OC)c(OC)c3)cs2)c1	18µM*	12µM*	7.3µM*	?	21µM*	7%
COc1ccc(-c2oc(=O)c3cc(OC)c(OC)cc3c2-c2ccc3c(c2)OCO3)cc1	i	-3%	-6%	i	26%	?
Cc1ccc(C(=O)CSC2=C(C#N)C(c3ccco3)C3=C(CC(C)(C)CC3=O)N2)cc1 (stereo unspecified)	?	-30%	?	i	?	?
CCC(NC(=O)CSc1nnnn1C1CC1)c1ccc(Br)cc1 (stereo unspecified)	i	-1%[9.24 µM]	-1%	i	?	-16%
CC(C)CN1C(=O)CN(S(C)(=O)=O)CC1(C)C(=O)NC(C)C (stereo unspecified)	i	6%	21%	i	·	·
Cc1cc(C)c(S(=O)(=O)Oc2ccccc2[N+](=O)[O-])c(C)c1	i	?	?	15µM*	6.5µM*	21µM*
CN(C)c1ccc(C2=Cc3ccccc3C2)cc1	?	·	·	i	·	·
CCC1CCc2sc(C(=O)NCC(c3ccccc3OC)N3CCCC3)cc2C1 (stereo unspecified)	?	?	?	i	?	?
Cc1ccc(OC(F)F)c(NC(=O)Nc2cccc(C(F)(F)F)c2)c1	?	?	?	?	?	11µM*
COc1ccc(-c2nnc(NC(=O)c3cc(C)on3)s2)cc1	i	9%	12%	i	11%	2%
CCN1C(=O)c2cccc3c(S(=O)(=O)N4CCC(C)CC4)ccc1c23	?	-9%	-16%	2.1µM*	10µM*	?
CC(C)(C)N1C(=O)[C@H]2[C@@H](c3ccc(Br)cc3)N3C(=O)N(c4ccccc4)C(=O)[C@@]3(C)[C@H]2C1=O	i	10%	7%	?	27%	7%
COc1ccc(-c2ccc3oc(-c4ccc(OC)cc4)c(-c4ccc(OC)cc4)c3c2)cc1	i	11%	23%	i	1%	-4%
CCN(CC)S(=O)(=O)c1cccc(C(=O)/C=C2/N(C)c3ccccc3C2(C)C)c1	i	-11%	-11%	i	18µM*	21µM*
CCn1c(/C=C/c2ccccc2[N+](=O)[O-])nc2ccccc2c1=O	i	-12%	-6%	?	15%	27%
OC(COC1CCCCC1)CN1CCN(c2ccccc2)CC1 (stereo unspecified)	i	4%	0%	?	4%	-12%
O=C(N/N=C/c1cccs1)c1n[nH]c2c1CCCC2	?	21µM*	15µM*	?	?	?

Assay outcomes (PubChem)
